Measured values taken from PubChem BioAssay (NCATS).
Results filed as inconclusive are left out. A number with no mark means an inactive call. The source made the active and inactive calls. Calls follow the shape of the dose curve; as a rule, active = well fitted curve in either direction with a large enough effect (not every such curve was filed as active); inconclusive = small, poorly fitted or top-dose-only effect, or another doubt; inactive = flat fitted curve, though single readings scatter.

assay: NFAT Signaling Pathway (AID 444); settings: Jurkat NFAT-bla M1, carbachol, beta-lactamase ratio, 5 h; at 17.2 µM (top of the series) unless noted;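 also: carbachol stimulus at about its EC50 of 1 µM final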
How it was run: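 Read-out: CCF4 FRET ratio (460 nm/530 nm) after 1 h RT dye loading, used for %activity and AC50 from titration series. Cells: Jurkat NFAT-β-lactamase/M1 line, treated with compound plus 1 uM carbachol for 5 h, 37 °C.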
% is scaled to controls: 0 for no effect and ±100 for the full control effect.

Compound | activity change, negative = inhibition
N[C@@H]1CCc2cc(O)c(O)cc2C1 | -2.09% [at 38 µM]
CC(C)n1cc2c3c(cccc31)[C@@H]1C[C@H](C(=O)O[C@@H](C)[C@H](C)O)CN(C)[C@H]1C2 | -4.79% [at 38 µM]
CCN(CC)C(=O)N[C@H]1C[C@H]2c3cccc4[nH]cc(c34)C[C@@H]2N(C)C1 | 3.16% [at 38 µM]
CNCCc1nc(N)n[nH]1 | -10.7%
CC1(C)[C@@H]2CC[C@]1(C)CN(CCC[N+](C)(C)C)C2 | -12.6% [at 7.69 µM]
CC[C@H](CO)NC(=O)[C@@H]1C=C2c3cccc4[nH]cc(c34)C[C@@H]2N(C)C1 | -0.886% [at 38 µM]
CC1=C(C(=O)OC(C)C)[C@]2(C(=O)N(CC(N)=O)c3ccccc32)C(C#N)=C(N)O1 | -13.4%
O=C1CC[C@]2(O)[C@H]3Cc4ccc(O)c5c4[C@@]2(CCN3CC2CC2)[C@@H]1O5 | 9.93%
COC(=O)C(O)(c1ccc(NC(=O)c2ccco2)c(OC)c1)C(F)(F)F (configuration not stated) | 4.31%
CN1C[C@@H](CNC(=O)OCc2ccccc2)C[C@H]2c3cccc4c3c(cn4C)C[C@@H]21 | 0.446% [at 38 µM]
C[C@H]1C[C@@H](C)C(=O)[C@@H]([C@H](O)CC2CC(=O)NC(=O)C2)C1 | -119% (active)
CC1CCC(C(C)C)C(OP(N)(=O)c2ccccc2)C1 (configuration not stated) | 16.1%
N[C@@H](Cc1cc(O)c(O)cc1O)C(=O)O | 3.11% [at 38 µM]
CC(=O)[C@@H]1CC[C@@H]2[C@H]3CC[C@H]4C[C@@H](O)CC[C@]4(C)[C@@H]3C(=O)C[C@]21C | -2.4% [at 38 µM]
CNc1ccc2oc(C[C@@H]3O[C@@]4(CC[C@H]3C)O[C@@H]([C@@H](C)C(=O)c3ccc[nH]3)[C@@H](C)C[C@H]4C)nc2c1C(=O)O | 90.4% [activator] [at 38 µM] (active)
O=C1NCCN2CCCC12 (configuration not stated) | -0.485%
C/C(Cl)=C/CC1(CN2CCCC2=O)C(=O)NC(=O)NC1=O | 1.12%
COc1ccc2c(c1)[C@]13CCCC[C@@H]1[C@H](C2)N(C)CC3 | -11.7% [at 38 µM]
COCCOC(=O)C1=C(N)Oc2c(c(=O)oc3ccccc23)[C@@]12C(=O)Nc1ccccc12 | -5.71%
CC1(C)CC(n2[nH]c(=O)c3c2NC(=O)CSC3c2ccccc2)CCO1 (configuration not stated) | -1.52%
CC(C)(C)NC[C@H](O)c1ccccc1Cl | -15.3% [at 38 µM]
C=CCN1CC[C@]23c4c5ccc(O)c4O[C@@H]2C(=O)CC[C@@]3(O)[C@H]1C5 | -0.768% [at 38 µM]
CC(C)(O)[C@H]1[C@H]2OC(=O)[C@@H]1[C@]1(O)C[C@H]3O[C@]34C(=O)O[C@H]2[C@]14C (tested in a mixture with another compound) | -0.245% [at 38 µM]
C=CCN1CC[C@@]23CCCC[C@@H]2[C@@H]1Cc1ccc(O)cc13 | -24.3% [at 38 µM]
C[C@H](N)c1cccc(Cl)c1Cl | 7.99% [at 38 µM]
C=C(C)[C@@H]1CN[C@H](C(=O)O)[C@H]1CC(=O)O | 0.349% [at 38 µM]
CC1CN=C(Nc2ccc(N(C)C)cc2)S1 (configuration not stated) | -26.5%
